An excerpt weighted towards active compounds, which were near 3% of everything screened.
Sm TGR block = S. mansoni TGR enzyme inhibition | 3% of 360,000 active | AID 485364 | Potency, µM (highest dose often 114 µM), without a hit: top-dose activity change, negative = inhibition, usual class: inhibitors | Q962Y6 | purified TGR, DTNB reduction, TNB absorbance 405 nm; active = well fitted inhibition curve with a large enough effect; inconclusive = small, poorly fitted or top-dose-only effect; inactive = no such curve, though single readings can be large or run the other way; note: % is set by controls: 0 for no effect and ±100 for the full control effect; nearly all actives have a fitted effect of over 60% in size
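First, TGR (20 nM dispensed) and NADPH were mixed with compound. Second, a 15 min room-temperature incubation followed. Third, further NADPH and then DTNB were added to start the reaction. Finally, TNB absorbance was monitored kinetically.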
SARS PLpro yeast = blocks SARS-CoV papain-like protease in a yeast assay; S. cerevisiae expressing SARS-CoV PLpro, growth rescue; Potency, µM (top dose mostly 32.9 µM), for inactives: at the highest dose activity, positive = growth rescue, most hits filed as activators; 0.19% of 330,000 active; AID 485353; calls by dose curve; note: 0% is about no effect; nearly all actives have a fitted effect of over 55% in size
Numbers without * were called inactive; ? = inconclusive; . = no result shown. Potency is the fitted concentration of half-maximal effect.

SMILES | Sm TGR block | SARS PLpro yeast
Cc1oc(-c2ccccc2F)nc1CS(=O)CC(=O)NCc1ccc(F)cc1 (centres undefined) | ? | 27%
CCOC(=O)N1CCC(NC(=O)c2ccc3c(c2)N(Cc2ccccc2C)C(=O)c2ccccc2S3=O)CC1 (centres undefined) | 1% | .
C=CCn1c(O)c(C=NCCN2CCNCC2)c(=O)[nH]c1=O | 0% | -2%
CCOc1ccc2nc(NC(=O)c3cc(=O)c4cc(C)cc(C)c4o3)sc2c1 | 6% | .
CC(C)(C)OC(=O)N1CCC(c2c(C(=O)N3CCC(c4ccccc4)C3)cnn2-c2cccc(Cl)c2)CC1 (centres undefined) | -5% | .
CCn1c(C)cc(C(=O)CN2C(=O)c3ccccc3S2(=O)=O)c1C | -8% | -4%
Cc1ccc(C(=O)NC(=S)Nc2ccc(N3CCOCC3)cc2)cc1C | -27% | -1%
CCNc1nc(-c2cc(C)n(Cc3ccco3)c2C)cs1 | -15% | 0%
CC(=O)N1CCC2(CC1)C(C#N)=C(N)Oc1n[nH]c(C(F)(F)F)c12 | 28µM* | 1%
Cc1cc2nc(-c3ccc(OCc4ccccc4C)cc3)cc(C(F)(F)F)n2n1 | 2% | .
CSc1ccc(CCNC(=O)c2csc3c2CCCCC3)cc1 | 5% | .
COc1ccc(CNc2ncc(-c3ccc(F)cc3)n2C)cc1OC | -10% | 1%
CCCSc1nnc(NC(=O)c2ccco2)s1 | 0% | -5%
COc1ccc(N2C(=O)CC(n3c(CCCCO)nc4ccccc43)C2=O)cc1 (centres undefined) | 8.9µM* | -25%
Cc1ccccc1CNC(=O)CCS(=O)(=O)c1cc2c3c(c1)CCN3C(=O)CC2 | 9% | .
CC(/C=N/n1c(-c2cc(C)[nH]n2)n[nH]c1=S)=C\c1ccco1 | 13µM* | 0%
CC1(C)CC(=O)C=C(NC2=CC3OC(c4ccccc4)OCC3OC2=O)C1 (centres undefined) | 20µM* | 18%
CCc1ccc(S(=O)(=O)c2nnn3c2nc(Nc2ccc(NC(C)=O)cc2)c2sccc23)cc1 | 2% | .
Cc1ccccc1CN1C(=O)c2ccccc2Sc2ccc(C(=O)NC(C)c3ccccc3)cc21 (centres undefined) | 4% | .
CSc1nn(CC(=O)Nc2cc(C)ccc2C)c(N)c1S(=O)(=O)c1ccccc1 | 3% | .
Cc1c2cnn(CC(=O)N3CCN(c4ccccc4)CC3)c(=O)c2c(C)n1Cc1ccc(F)cc1 | -5% | .
Cc1cccc(CNC(=O)CN2C(=O)CCCc3ccccc32)c1 | 5% | .
CCCN1CCCc2cc(CN)ccc21 | 14µM* | 4%
C/C(=C\c1ccccc1)C(=O)n1nnc2ccccc21 | 20µM* | -4%
CC(=O)NC(c1cccs1)c1cc([N+](=O)[O-])c2cccnc2c1O (centres undefined) | -34% | ?
SMILES | Sm TGR block | SARS PLpro yeast
COc1ccccc1CNS(=O)(=O)c1cc(C(=O)Nc2cccc(C(F)(F)F)c2)ccc1F | 13% | .
O=C(c1ccccc1)c1ccc2nc(Nc3ccccc3Cl)c3nncn3c2c1 | 0% | .
CCCCSc1nc2sc3c(c2c(=O)n1-c1ccccc1C)CC(C)(C)OC3 | -2% | .
CC(C(=O)O)N1C(=O)/C(=C/C=C/c2ccco2)SC1=S (centres undefined) | 7.1µM* | 2%
Cc1cccc2sc(NC(=O)c3cccc(S(=O)(=O)N4CCc5ccccc54)c3)nc12 | -2% | 10%
CCOc1ccc(C(=O)Nc2ccc3oc(-c4ccc(C)cc4C)nc3c2)cc1Br | 4% | .
COc1ccc(S(=O)(=O)/N=C2/C=CC(=O)C(C)=C2C)cc1 | ? | 5%
O=C1CC(SCc2nc3ccccc3[nH]2)C(=O)N1c1ccc(F)cc1 (centres undefined) | 45µM* | -36%
CCN(C(=O)Cn1ncc2c1-c1cc(C)ccc1OC2)c1cc(Cl)ccc1OC | 1% | .
CC(Oc1ccccc1)C(=O)Nc1ccc(C(=O)OCc2cc(=O)n3ccsc3n2)cc1 (centres undefined) | -4% | .
Cc1ccc2ccc3cc(C(=O)Nc4ccc(C)c(F)c4)nc3c2[nH]1 | -3% | .
C#CCNC(=O)C1=C[C@@H](C2CCCCC2)C[C@@H](OCc2ccc(CO)cc2)O1 | 22µM* | -1%
O=C(Cn1ccc2cc(S(=O)(=O)N3CCCCCC3)ccc21)NCCc1ccc(Cl)cc1 | 3% | .
N#Cc1cn(-c2ccccc2)nc1-c1ccco1 | 45µM* | -12%
COCCNC(=O)CSc1nc2cc3c(cc2c(=O)n1Cc1ccc(C(=O)NCCc2ccc(OC)c(OC)c2)cc1)OCO3 | 0% | .
[O-][n+]1cccc2c(Br)cc(Br)c(O)c21 | 7.9µM* | -21%
O=C(N/N=C/c1ccncc1)c1ccccc1 | 19% | 1%
COC(=O)c1c(NC(=O)C(C)(C)C)sc2c1C(C(=O)OC)CC2 (centres undefined) | 32µM* | 19%
Cn1c(N)c(C(=O)COC(=O)C2CCCCC2)c(=O)n(C)c1=O | 3% | -4%
COc1ccc(C2Nc3cccc4cccc(c34)N2)cc1Br | 25µM* | -1%
COc1ccc(CNC(=O)/C=C/C(=O)O)cc1OC | ? | -10%
CNc1ccc(Br)cc(C(=O)/C=C/c2ccc(OC)cc2)c1=O | 11µM* | 20%
COc1ccc(OCC(=O)O/N=C(\N)c2ccc(OC)cc2)cc1 | 6% | -2%
COC(=O)c1ccccc1NC(=O)CSc1nc2nc(C)cc(C)n2n1 | 1% | .

Source: PubChem
